This is a sample that favours compounds with a hit; in the whole collection about 4.3% have one here.
GLP-1R inv ag = acts as inverse agonist at human GLP-1 receptor | P43220 | HEK293 GLP-1R CRE-luciferase, luminescence, 24 h; GLP-1R form is constitutively active | Potency, µM (top dose mostly 38.3 µM), for the others: at the highest dose activity change, negative = inhibition, actives largely listed as inhibitors | hit rate 1.6% among 410,000 | AID 624417; further: potency means the concentration at half of the fitted maximal effect; on the % scale 0 is the no-effect control and ±100 the full control effect; nearly all actives have a fitted effect of over 55% in size
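Cells are plated, allowed 12 hours at 37 deg C, then treated with compounds for 24 hr before luciferase detection reagent is added and luminescence is read after 12 min at room temperature. The HEK293 line carries constitutively active GLP-1R with a cAMP-responsive reporter.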
DRD3 agonist = activates the human D3 dopamine receptor; P35462; D3R DiscoveRx beta-arrestin cells, luminescence, 90 min; max activation, %; hit rate 0.58% among 410,000; in the data active means max activation above about 30%; further: 0% is about no effect
Target sequence (P35462 whole entry, looked up): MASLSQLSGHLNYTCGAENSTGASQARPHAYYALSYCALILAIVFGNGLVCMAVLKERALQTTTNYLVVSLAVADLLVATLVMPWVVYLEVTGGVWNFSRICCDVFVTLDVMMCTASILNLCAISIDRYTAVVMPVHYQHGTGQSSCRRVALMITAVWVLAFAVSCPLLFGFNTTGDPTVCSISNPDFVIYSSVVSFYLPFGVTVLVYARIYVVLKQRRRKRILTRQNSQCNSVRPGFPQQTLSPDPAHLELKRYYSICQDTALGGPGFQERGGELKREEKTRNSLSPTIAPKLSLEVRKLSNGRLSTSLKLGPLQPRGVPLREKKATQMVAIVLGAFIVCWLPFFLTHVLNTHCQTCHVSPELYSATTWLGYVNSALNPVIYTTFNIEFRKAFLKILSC
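Cells at 1500/well, incubated overnight, then treated with pinned compounds (dopamine as control) for 90 min at 37 degrees C. DiscoveRx reagent added for 30 - 60 minutes at room temperature; luminescence read.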
DRD3 antagonist = blocks the human D3 dopamine receptor; P35462; D3R cells, DiscoveRx beta-arrestin luminescence, antagonist mode; active compounds read low; max response, negative = inhibition, %; hit rate 2.5% among 360,000; in the data active means max response below about -50%; inconclusive means no clear call, values can overlap the other calls; further: on the % scale 0 is the no-effect control and ±100 the full control effect
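Cells plated overnight at 1500 cells/well, then exposed to library compounds with dopamine controls for 90 minutes at 37 degrees C. DiscoveRx reagent added for 30–60 minutes at room temperature; luminescence read, quantitative HTS format.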
GLP-1R agonist = GLP-1 receptor (human) agonism; Potency, µM (highest dose often 45.6 µM), for the others: at the top dose activation, usual class: activators; P43220; HEK293 GLP-1R CRE-luciferase, luminescence, 4-6 h; cells express a hypersensitive GLP-1R form; AID 624172; hit rate 0.007% among 380,000; further: potency means the concentration at half of the fitted maximal effect; % of control where 0% means no effect
Active calls of the source: *; ? = inconclusive; . = no result shown. Unless noted, the call rests on the fitted dose curve; in most records, active means well fitted curve in the direction sought with a large enough effect; inconclusive means small, poorly fitted or top-dose-only effect, or another doubt; inactive means no such curve, though single readings can be large; an effect the other way counts as inactive or inconclusive.

SMILES | GLP-1R inv ag | DRD3 agonist | DRD3 antagonist | GLP-1R agonist
OCc1cc([C@@H](O)CNCCCCCCOCCCCc2ccccc2)ccc1O | . | . | . | 38%
CCn1c(CSc2nc3ccccc3s2)n[nH]c1=S | 0% | -1 | -53* | -1%
CN(c1ccc(Cl)cc1)S(=O)(=O)c1nnc(NC(=O)c2ccco2)s1 | -12% | -1 | -72* | -8%
CCOc1ccc(OC(=O)c2c(-c3ccccc3Cl)noc2C)cc1 | -9% | 7 | . | .
Nc1nonc1-n1nnc(C(=O)N/N=C/c2cccc(Cl)c2)c1CSc1ccc(Cl)cc1 | 3% | 3 | 11 | 20%
NC(=S)N/N=C/c1cccc(/C=N/NC(N)=S)c1 | 51% | -3 | -14 | 11%
CCOC(=O)c1ccc(NC(=O)CCn2c(=O)c3cccn3c3ccccc32)cc1 | 3% | 2 | . | .
COc1cccc(C(=O)Nc2nc3nc(C)c(Cc4ccccc4)c(=O)n3[nH]2)c1 | 5% | -23 | . | .
CCN(C)C1CN(Cc2cn(Cc3ccc(C)cc3)nn2)S(=O)(=O)C1 (stereo not given) | 14% | -4 | -7 | 0%
CCC/C(=C1/c2ccccc2C(=O)N1c1ccccc1)c1ccc(O[C@@H]2CCCCO2)cc1 | 13µM* | 1 | -6 | -6%
Cn1c(=O)c2c(=O)cc(NNC(=O)CC#N)[nH]c2n(C)c1=O | 13% | 3 | 3 | -6%
COC(=O)[C@H](C)N(Cc1ccc(Cl)c(Cl)c1)S(=O)(=O)CCNC1CCCC1 | 13µM* | 0 | -4 | -4%
OC(CN1CCN(c2ccccc2)CC1)c1ccc2c(c1)CCN2 (stereo not given) | -3% | 44* | -28 | -3%
CCc1nnc(NC(=O)c2ccc3c(c2)C(=O)N(C(C)(C)C)C3=O)s1 | 73% | 38* | -24 | 6%
COc1cc2c(cc1OC)CN(Cc1ccc(F)cc1)CC2 | -10% | -27 | -30 | 5%
CCOC(=O)/C(C#N)=C/Nc1ccccc1OC | 94% | 3 | 17 | 20%
CC(C)(C)NCC(O)COc1ccccc1C(C)(C)C (stereo not given) | 7.9µM* | -16 | -26 | -1%
Cc1ccc2[nH]c(=O)c(CN(C(=O)c3cccc(Cl)c3)C(C)(C)C)cc2c1 | -2% | 0 | . | .
COc1ccccc1S(=O)(=O)Cc1ccc(C(=O)NCCCN2CCN(c3ccc(F)cc3)CC2)o1 | ? | -6 | -77* | -2%
Cc1cc(O)ccc1C1(c2ccc(O)cc2C)OC(=O)c2ccccc21 | ? | 2 | -5 | -1%
COc1ccc(-c2nc3ccc(C4=NNC(=O)CC4C)cc3[nH]2)cc1 (stereo not given) | . | -2 | . | .
Cc1ccc(CN2CCN(CC3CC4C=CC3C4)CC2)cc1 (stereo not given) | -29% | -17 | -60* | -4%
CC(=O)Nc1cccc(-c2cc(N3CCN(CCO)CC3)n3nccc3n2)c1 | 8% | 37* | -15 | -7%
COc1cc(OC)c(OC)cc1CNC(=O)c1ccc(COc2ccccc2)cc1 | -22% | 31* | 4 | 15%
CC(C)(C)c1cc(CN2CCOCC2)c(C(=O)O)o1 | -3% | -1 | -81* | -11%
SMILES | GLP-1R inv ag | DRD3 agonist | DRD3 antagonist | GLP-1R agonist
Cc1noc(-c2ccc(N3CCC(C)CC3)c([N+](=O)[O-])c2)n1 | 3% | -5 | . | .
COC(=O)c1cccc(Nc2c3c(nc4ccccc24)CCC3)c1 | 7.9µM* | -13 | -17 | 14%
Cc1ccc(O)c2ncccc12 | . | -8 | . | 5%
COc1ccc(CNS(=O)(=O)c2cccc(S(=O)(=O)N3CCOCC3)c2)cc1 | -1% | 11 | -93* | -6%
CCCC(=O)Nc1c(I)cc(I)c(CC(CC)C(=O)O)c1I (stereo not given) | . | 6 | . | .
CC(C)c1ccc(S(=O)(=O)N2CCC(C(=O)NCC3(N(C)C)CCCCC3)CC2)cc1 | ? | 4 | 4 | -1%
CCCCN1CC(COCc2ccccc2)Oc2cccc(OCc3ccc(OC)cc3)c2S1(=O)=O (stereo not given) | ? | 2 | 18 | -6%
COc1ccc(F)cc1C(=O)C1CCCN(Cc2c(C)n(C)n(-c3ccccc3)c2=O)C1 (stereo not given) | -3% | -20 | -55* | 7%
O=C(Cn1cnc([N+](=O)[O-])c1)Nc1cc(Oc2ccc(Cl)cc2Cl)cc([N+](=O)[O-])c1 | 5.6µM* | -6 | 0 | -50%
Cc1ccccc1C(=O)NCC(=O)NNC(=O)CCN1CCN(c2ccccc2)CC1 | -13% | 32* | -3 | 8%
CC(C)(C)c1csc(NC(=O)c2ccncc2)n1 | 25% | 10 | 2 | 2%
CC1CCN(S(=O)(=O)c2ccc3c(c2)N(CC(=O)Nc2ccc(F)c(Cl)c2)C(=O)CO3)CC1 | ? | 2 | . | .
CCCCn1c(SCC(=O)c2ccccc2)nc2c(sc3ccccc32)c1=O | -11% | -2 | . | .
CNc1nc(N)c(C(=O)C23CC4CC(CC(C4)C2)C3)s1 | 5.6µM* | 2 | 2 | 6%
COc1ccc(NC(=O)CCN2CCCC(C)C2)cc1 (stereo not given) | 0% | 0 | -74* | -3%
COc1ccc(Nc2nc(C)cc(-c3cc(-c4ccccc4)on3)n2)cc1 | 26% | 52* | 35 | -5%
NNC(=O)c1ccc(CSc2nc3ccccc3[nH]2)cc1 | 3% | -7 | -56* | 7%
COc1ccc(NC(=O)C2CCCN(S(=O)(=O)c3cccs3)C2)cc1OC (stereo not given) | -6% | 3 | -8 | 3%
Cc1ccc(C(=O)N2CCC(Cc3ccccc3)CC2)cc1[N+](=O)[O-] | 10µM* | -2 | -8 | 17%
CCCc1cc(C(=O)Nc2ccc(F)c(Cl)c2)no1 | ? | -19 | -51* | 22%
Cn1cc(S(=O)(=O)c2ccc(Cl)cc2)c(=O)c2cc(F)c(N3CCCCCC3)cc21 | 6% | -6 | . | .
COc1ccccc1NC(=O)CC1SC(=N)N(c2ccccc2)C1=O (stereo not given) | -12% | -14 | 0 | 7%
O=[N+]([O-])c1cnn(-c2nc(-c3cccs3)cc(C(F)(F)F)n2)c1 | 8% | 7 | 23 | 21%
C/C(=N\NC(=S)NCC(C)(C)C)c1cc(F)cc(F)c1O | ? | -13 | -88* | 10%
O=C(COC(=O)c1cc(S(=O)(=O)N2CCc3ccccc3C2)ccc1Cl)NCc1ccco1 | 88% | -4 | -55* | 0%
CCCNC(=O)c1nnsc1S(=O)(=O)c1ccc(Cl)cc1 | ? | -23 | -85* | -7%
COc1ccc(NS(=O)(=O)c2cccc(C(=O)NCc3ccccc3CN3CCCC3)c2)cc1 | ? | -1 | ? | -5%
